Screening results from PubChem BioAssay.
Hits are enriched below; roughly 0.74% of the tested compounds scored in any of these assays.
BH1578 lux ind – quorum light induction in luxS cqsA deficient V. cholerae. activation, % at 18.7 µM. 350,000 compounds, 0.16% hits. V. cholerae BH1578 lux reporter, luminescence, 6 h; in the data active means activation mostly above about 9.7%, no sharp cut-off; inconclusive means no clear call, values can overlap the other calls; inactive means mostly below about 3.7%
Mtb UGM inh – inhibitors of M. tuberculosis UDP-galactopyranose mutase; P9WIQ1; inhibition, % at 10 µM; 320,000 compounds, 0.06% hits; purified UGM, fluorescence polarization probe displacement; in the data active means inhibition above about 10%, passing the limit was not always enough; inconclusive means no clear call, values can overlap the other calls
Target sequence (P9WIQ1 whole entry, looked up): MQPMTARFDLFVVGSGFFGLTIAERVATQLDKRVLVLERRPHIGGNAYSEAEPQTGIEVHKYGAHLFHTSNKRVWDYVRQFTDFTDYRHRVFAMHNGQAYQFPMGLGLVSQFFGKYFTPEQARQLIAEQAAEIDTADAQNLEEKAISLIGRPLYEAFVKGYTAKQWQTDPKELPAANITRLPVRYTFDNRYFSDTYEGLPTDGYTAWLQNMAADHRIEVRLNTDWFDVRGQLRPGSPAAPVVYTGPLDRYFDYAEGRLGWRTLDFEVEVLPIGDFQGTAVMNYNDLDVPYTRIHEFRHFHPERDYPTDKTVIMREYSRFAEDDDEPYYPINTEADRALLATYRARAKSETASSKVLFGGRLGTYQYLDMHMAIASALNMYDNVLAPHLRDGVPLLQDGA
MazEF act – MazEF (E. coli) toxin RNase activation. P0AE70. FAM/BHQ RNA-DNA oligo cleavage fluorescence, 5 h. activation, % at 20 µM. 350,000 compounds, 0.32% hits; in the data active means activation above about 50%
Target sequence (P0AE70 whole entry, looked up): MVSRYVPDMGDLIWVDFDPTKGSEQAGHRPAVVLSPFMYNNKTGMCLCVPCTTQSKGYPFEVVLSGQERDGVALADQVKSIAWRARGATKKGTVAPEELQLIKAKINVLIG
FadD28 FP inh – M. tuberculosis FadD28 bisubstrate binding inhibition; FadD28 bisubstrate probe binding, fluorescence polarization; inhibition, % at 12.5 µM; 360,000 compounds, 0.22% hits; in the data active means inhibition above about 8.5%, passing the limit was not always enough; inconclusive means no clear call, values can overlap the other calls
Rv3671c inh – Rv3671c (M. tuberculosis) protease inhibition; P9WHR9; AID 2606; inhibition, % at 5.96 µM; 320,000 compounds, 0.048% hits; in the data active means inhibition above about 38%;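 further: extracellular domain of Rv3671c used as enzyme; 0% = enzyme with DMSO and 100% = no enzyme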
Mtb bLac sens – beta-lactam sensitization of Mtb H37Rv | M. tuberculosis H37Rv growth with meropenem, percent inhibition | inhibition, % at 25 µM | 330,000 compounds, 0.27% hits | AID 434955; call rule not given here;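 further: growth measured after seven days incubation then overnight dye step; 0% = bacteria only wells and 100% = bacteria with antibiotic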
Active calls of the source: *; i = inactive; u = inconclusive; x = not tested or not shown; + = active, no number.

SMILES	BH1578 lux ind	Mtb UGM inh	MazEF act	FadD28 FP inh	Rv3671c inh	Mtb bLac sens
N#CCOc1ccccc1CNC[C@H]1O[C@@H](n2cnc3c(=O)[nH]c(N)nc32)[C@H](O)[C@@H]1O	x	x	x	0	x	x
O=c1c2ccccc2nc(SCc2ccccc2Cl)n1Cc1ccccc1	26*	-1	0	-5	-9	-8
CC(=O)N1CCN(CC(O)COc2ccc(Br)cc2)CC1 (stereo not given)	i	0	9	-3	6	-1
Cc1cc(C)c(C)c(S(=O)(=O)NC(C(=O)NCCc2ccco2)C(C)C)c1C (stereo not given)	i	2	-4	-2	-14	0
O=C(COc1cccc(Cl)c1)N/N=C\c1cc2ccccc2nc1Cl	-1	3	148*	-4	2	5
CCS(=O)(=O)N1N=C(c2cccc(NS(C)(=O)=O)c2)CC1c1ccccc1 (stereo not given)	0	2	-117	-10	-25	-2
Oc1cc2c(cc1O)C1c3ccc(O)c(O)c3OCC1(O)C2 (stereo not given)	1	-1	264*	1	-4	0
CN1C(=O)C(C)(C)c2cc(S(=O)(=O)NCc3ccc(C(=O)NCc4ccco4)cc3)ccc21	0	2	140*	1	3	-5
COc1ccccc1C1CCN(C(=O)c2ccc(Cl)cc2)CC1	-6	-1	-4	-1	-15	16
CN(C)Cc1csc(NC(=O)Nc2ccccc2Oc2ccccc2)n1	1	x	x	-5	x	x
CCN(CC(=O)NC1CCS(=O)(=O)C1)S(=O)(=O)c1ccc(Br)cc1 (stereo not given)	i	-2	-27	-1	-1	3
Nn1c(SCC(=O)Nc2ccc3c(c2)OCCO3)nncc1=O	i	2	-8	-1	-8	5
Cn1c(=O)c2cc(NC(=O)NCc3ccccc3)ccc2n1C/C=C/c1ccccc1	0	x	x	-3	x	x
O=C(Nc1cc([N+](=O)[O-])ccc1O)c1ccc2c(c1)C(=O)N(Cc1ccco1)C2=O	i	-1	-1	12*	13	-5
COc1ccc(N2C[C@H](Cc3ccccc3)[C@@H](CC(=O)Nc3ccccc3)C2=O)cc1	i	x	-1	-5	x	x
Cc1nc(C)c(C(=O)OC(C)C(=O)Nc2ccc(F)cc2)s1 (stereo not given)	i	x	0	-1	2	-1
C/C(=N/NC(=O)c1cc(-c2cccc([N+](=O)[O-])c2)n[nH]1)c1ccc(Cl)cc1	0	1	56*	-1	3	1
COc1cc(OC)c(-c2cc(C(=O)O)ccc2OC)c(OC)c1	i	1	+	-4	-8	1
O=C(O)c1c(C(=O)O)c(-c2ccc(Br)cc2)n2c1CSC2	i	-3	-2	13*	-6	5
N#C/C(=C/c1ccco1)c1nc2ccccc2s1	0	2	65*	-6	-29	-2
COc1cc(/C=C2/C(=O)N(C)C(=S)N2C)ccc1OCc1cccc(F)c1	i	0	66*	0	-7	7
O=[N+]([O-])c1cccc(-c2csc(Nc3ccccc3)n2)c1	0	0	-2	-1	-2	96
COC(=O)CSc1nc2cc(C)cc(C)c2cc1C#N	i	0	131*	1	-10	10
Nc1ccc(S(=O)(=O)Nc2nccs2)cc1N=Nc1ccccc1[N+](=O)[O-]	x	x	-9	12*	x	x
CC(C)CCN1CC(=O)N2[C@@H](Cc3c([nH]c4ccccc34)C2(C)C)C1=O	-1	-4	7	-1	x	1
SMILES	BH1578 lux ind	Mtb UGM inh	MazEF act	FadD28 FP inh	Rv3671c inh	Mtb bLac sens
CCOC(=O)[C@H]1[C@H]2COc3ccccc3[C@@H]2N2C(=O)c3c(C)cc(C)cc3NC(=O)[C@@]12C	i	0	3	-2	-5	80
Cc1ccc(S(=O)(=O)/N=C2/NC(=O)/C(=C/c3cc([N+](=O)[O-])ccc3O)S2)cc1	0	-6	-39	33*	7	-5
Cc1ccc(S(=O)(=O)N2C[C@@H]3[C@H]4CC[C@H](C4)[C@@H]3[C@@H](C)[C@H]2C#N)cc1	-2	x	-4	-6	x	x
CCOC(=O)c1cc(-c2ccccc2)sc1NC(=O)c1ccc(OC)cc1	x	0	-1	x	-1	14
COC(=O)c1ccc(C2c3c(oc4ccc(F)cc4c3=O)C(=O)N2CCO)cc1 (stereo not given)	0	0	3	-1	8	0
Cc1ccc(C(=O)Nn2c(C)nc3ccccc3c2=O)cc1C	-1	-2	7	x	2	4
O=C(Cn1nnc(-c2ccc3c(c2)OCO3)n1)Nc1ccccc1C(=O)O	i	4	2	11*	6	7
Cc1ccc(C(=O)Oc2cc(N)n(S(=O)(=O)c3ccc(F)cc3)n2)cc1	0	-1	68*	0	2	-1
CC(C)(C)c1ccc(C(=O)C2CCCN(C(=O)C3CCOCC3)C2)cc1 (stereo not given)	-1	0	73*	1	-10	2
O=C(O)C(c1ccccc1)N1C(=O)/C(=C\c2ccc(-c3ccc(Br)cc3)o2)SC1=S (stereo not given)	0	x	-237	27*	x	x
Cc1[nH]c2ccccc2c1CC#N	0	0	5	-1	10	2
CCn1cc(C(=O)Nc2ccccc2)c(=O)c2ccc(C)nc21	x	-1	x	x	1	11
CCOc1ncccc1C(=O)Nc1cc(S(=O)(=O)N2CCCCC2)ccc1OC	6	x	6	0	-3	-4
CCOC(=O)Nc1nc(C)c(C(=O)c2ccc(Cl)cc2)s1	-1	1	86*	-4	-20	-5
CN(/N=C/c1ccc(N(C)C)cc1)C1=NS(=O)(=O)c2ccccc21	i	0	+	-2	-37	4
Cc1ccc(NCc2nnc(SCC(=O)c3ccc4c(c3)OCCO4)o2)c(C)c1	0	1	52*	0	-1	5
CCS(=O)(=O)c1cc([N+](=O)[O-])c(Sc2ccccc2NC(C)=O)s1	-2	-3	-6	-1	6	26
Cc1cc(C)n(C(=O)c2cc3ccccc3c(=O)o2)n1	17*	-2	1	0	-4	0
CC1=CC2=C(C=O)C(=O)C(C)(O)C(O)C2=CO1 (stereo not given)	-3	x	242*	0	x	x
CCSc1nnc(N2C(=O)C(O)=C(C(=O)c3ccco3)C2c2cccc(OC)c2)s1 (stereo not given)	-11	2	65*	-2	-5	0
CC(NCC(=O)Nc1ccccc1C(=O)NC1CC1)c1ccco1 (stereo not given)	i	x	3	0	x	x
O=C(O)c1ccc(Oc2ccc([N+](=O)[O-])cc2)c([N+](=O)[O-])c1	i	x	-6	-4	x	x
Cc1cc(F)ccc1NC(=O)C1CSC2(C)CCC(=O)N12 (stereo not given)	i	-1	7	-1	6	-9
CCSc1ccc2c(c1)N(CCCN1CCN(C)CC1)c1ccccc1S2	i	-3	39	-2	5	100
